Tests used:
Details in all cases: concentration: 1 μM, replicates: in singlicate; n = 1
TRPM6 = test system: TRPM6
TSSK1B = test system: TSSK1B
TSSK3 = test system: TSSK3
TTK = test system: TTK
TXK = test system: TXK
[1] = test system: TYK2(JH1domain-catalytic)
[2] = test system: TYK2(JH2domain-pseudokinase)
TYRO3 = test system: TYRO3
ULK1 = test system: ULK1
ULK2 = test system: ULK2
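Further: KINOMEscan kinase panel screen.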

| Compound | %Inh (TRPM6) [%] | %Inh (TSSK1B) [%] | %Inh (TSSK3) [%] | %Inh (TTK) [%] | %Inh (TXK) [%] | %Inh [1] [%] | %Inh [2] [%] | %Inh (TYRO3) [%] | %Inh (ULK1) [%] | %Inh (ULK2) [%] |
| --- | --- | --- | --- | --- | --- | --- | --- | --- | --- | --- |
| CCS(=O)(=O)c1ccc(OC)c(Nc2ncc(-c3ccc(F)cc3)o2)c1.Cl [GW591947] | 4 | 10 | 13 | 0 | 0 | 1 | 0 | 4 | 0 | 0 |
| Cn1c(=O)c(F)c(Nc2ccc(I)cc2F)c2c(=O)n(OC[C@H](O)CO)cnc21 | 0 | 0 | 0 | 15 | 23 | 0 | 0 | 2 | 0 | 0 |
| CN(C)c1cc(-c2ccc3c(N)n[nH]c3c2)nc(N)n1 [GSK2219329] | 13 | 0 | 6 | 0 | 97.2 | 14 | 25 | 0 | 0 | 0 |
| Cc1cccc(-c2cc(-c3c[nH]nc3-c3ccccn3)ccn2)c1 [GW679395] | 0 | 24 | 0 | 23 | 0 | 9 | 27 | 0 | 0 | 0 |
| Nc1n[nH]c2nnc(-c3ccccc3)c(-c3ccccc3)c12 [GW554060] | 0 | 13 | 20 | 0 | 12 | 34 | 55 | 10 | 27 | 8 |
| COC(=O)c1c(-c2ccccc2)c2cc(Br)ccc2c(=O)n1Cc1ccc(NC(=O)CCC(=O)O)cc1 | 0 | 0 | 0 | 9 | 39 | 4 | 0 | 0 | 8 | 11 |
| CCC(=O)c1c(-c2ccccc2)c2cc(Cl)ccc2c(=O)n1Cc1cc(C(=O)NC2CC2)n(C)n1 | 0 | 0 | 0 | 15 | 24 | 8 | 1 | 0 | 0 | 6 |
| CC(C)(C)c1ccc(C(=O)Nc2cn3cc(-c4ccccc4)ccc3n2)cc1 | 0 | 0 | 8 | 0 | 9 | 0 | 6 | 5 | 0 | 49 |
| Cl.NS(=O)(=O)c1cccc(Nc2cc(-c3ccc(F)cc3)n[nH]2)c1 [GW824645] | 0 | 0 | 0 | 0 | 0 | 0 | 9 | 0 | 15 | 47 |
| Nc1n[nH]c2ncc(-c3ccccc3)cc12 [SB-517081] | 21 | 16 | 4 | 33 | 0 | 45 | 92.7 | 0 | 3 | 0 |
| CCC(=O)c1c(-c2ccccc2)c2cc(Cl)ccc2c(=O)n1Cc1ccc(C(=O)O)cc1 | 0 | 0 | 0 | 0 | 0 | 0 | 0 | 0 | 0 | 2 |
| O=C(NCCNc1ccnc(Nc2ccc(F)cc2)n1)Nc1ccc2c(c1)OCO2 [GSK1379882] | 26 | 0 | 24 | 15 | 100 | 21 | 28 | 0 | 0 | 0 |
| Cc1ccc(Oc2ccc(Nc3ncnc4cc[nH]c34)cc2C)cn1 | 0 | 5 | 0 | 31 | 6 | 22 | 15 | 3 | 11 | 0 |
| Cc1ccc(-c2ccc3c(ccc4sc5c(c43)NC[C@@H](C)N=C5N(C)C)n2)cn1 | 0 | 0 | 0 | 0 | 0 | 0 | 0 | 0 | 0 | 0 |
| CCc1ccc(-c2ccc3c(c2)-c2nn(C)cc2S(=O)(=O)N3C)cc1 | 0 | 0 | 0 | 0 | 0 | 0 | 0 | 0 | 0 | 0 |
| COc1cccc(C2=C(Nc3cccc(C(=O)O)c3)C(=O)NC2=O)c1 [SB-390770] | 15 | 23 | 15 | 0 | 48 | 19 | 0 | 0 | 26 | 6 |
| COc1cccc(C2=C(N(C)c3ccccc3)C(=O)NC2=O)c1 [SB-334865] | 26 | 0 | 7 | 0 | 22 | 12 | 42 | 0 | 19 | 0 |
| FC(F)(F)c1ccc(-c2ncn(CCCN3CCOCC3)c2-c2ccncc2)cc1 [SB-217780] | 4 | 0 | 0 | 0 | 10 | 32 | 24 | 0 | 1 | 46 |

From PMC5540273 (PLoS ONE, 2017)
